According to PubChem BioAssay AID504850 (National Center for Advancing Translational Sciences (NCATS), 2011):
“And” between values parts separate entries of the source, which are not always exact repeats. Identical values can stand only once. Out of some 2,300 compounds screened, about 1,200 (52%) were called active. Inconclusive results (about 34%) are left out. Calls come from the whole dose curve; as a rule, active = well fitted inhibition curve with a large enough effect; inconclusive = small, poorly fitted or top-dose-only effect, or effect the other way; inactive = no such curve, though single readings can be large or run the other way. The set was probably picked from earlier hits. This is one part of the list.
Potency is the fitted concentration of half-maximal effect.

Experiment: Confirmation screen for delayed death inhibitors of the malarial parasite plastid, 48 hour incubation; note: nearly all actives have a fitted effect of over 65% in size
Conditions: P. falciparum-infected erythrocytes, luciferase growth; series mostly up to 28.7 µM
From the text: The goal of this screen is to discover new antimalarial compounds that act by inhibiting the development of the apicoplast in the malarial parasite Plasmodium falciparum. The biochemical processes that make this organelle essential for erythrocytic stage parasites are not well understood. However, antibiotics, such as azithromycin and tetracycline, which target the apicoplast translational machinery, have a potent antimalarial effect. […] We have developed a cell-based assay that measures parasite growth based on the expression of an integrated copy of a firefly luciferase reporter. To detect small molecules that cause this "delayed death phenotype, erythrocytes infected with the luciferase-expressing parasites were incubated with compounds for either one or two generations, corresponding to 48 and 96 hours, respectively. Compounds that inhibit parasite growth in the second generation, but not the first, should be enriched in antimalarials that target the apicoplast. Growth inhibition is detected by a decrease in luciferase activity. MLPCN Grant: R21 NS059500 Assay Provider: David Fidock and Eric Ekland, Columbia University Keywords: NIH Roadmap, MLPCN, MLI, MLSMR, qHTS, NCGC, qHTS, malaria, luciferase, viability
Four microliters of culture medium (RPMI 1640 with 0.5% w/v Albumax (GIBCO), 24 mM sodium bicarbonate and 10 ug/mL gentamycin) were dispensed by a Multi-drop Combi into white solid 1536-well plates (Grenier) and 23 nL compound was added by a pin tool. Four microliters of infected erythrocytes (2% hematocrit, 0.1% parasitemia final concentration) in culture medium were dispensed and the plates incubated for 48 hours at 37 C in 5% CO2. Two microliters of luciferase detection reagent was added and luminescence was detected by a ViewLux (PerkinElmer) reader.
With `COC(=O)c1nc(-c2ccc3c(n2)C(=O)C(N)=C(OC)C3=O)c(N)c(-c2ccc(OC)c(OC)c2O)c1C` the Potency was 0.562 µM (active). In the case of `COc1ccc(Cn2c(N)c(C(=O)NCc3ccco3)c3nc4ccccc4nc32)cc1`, the Potency is reported as 3.98 µM (active). In the case of `O=C(/C=C/c1cccs1)c1cc(Cl)ccc1OC(=O)N1CCOCC1`, the Potency is reported as 14.1 µM (active). For `Cn1c(O)c(C=NC2C(=O)C3(C)CCC2C3(C)C)c(=O)n(C)c1=O` (configuration not stated), the Potency was “inactive”. For `CN1CCc2cc3c(c4c2C1Cc1ccccc1-4)OCO3` (configuration not stated), the Potency was 0.562 µM (active). For `CC[n+]1c(-c2ccccc2)c2cc(N)ccc2c2ccc(N)cc21`, the Potency was 1 µM (active). With `O=C1NC(=O)N(c2ccccc2)C(=O)/C1=C/C=C/c1ccco1` the Potency was “inactive”. In the case of `COc1cc(C(=O)N/N=C/C23CC[C@@H](O)CC2(O)CC[C@@H]2[C@@H]3CCC3(C)C(C4=CC(=O)OC4)CCC23O)ccc1O` (some centres not stated), the Potency is reported as “inactive”. With `O=[N+]([O-])c1ccc(NC2CCCC2)c2ccncc12` the Potency was “inactive”. With `CC[C@H]1CN2CCc3cc(OC)c(OC)cc3[C@@H]2C[C@@H]1C[C@H]1NCCc2cc(OC)c(OC)cc21` the Potency was 0.316 µM (active). For `Cc1cc2ccccn2c1C(C[N+](=O)[O-])c1c(F)cccc1Cl` (configuration not stated), the Potency was 12.6 µM (active). For `Cc1ccc(N2C(=O)NC(=O)/C(=C\C=C\c3ccco3)C2=O)cc1`, the Potency was “inactive”. In the case of `CCOc1cc2c(cc1OCC)-n1cccc1C(c1ccccc1F)NC2` (configuration not stated), the Potency is reported as 10 µM (active). For `CN(C)[C@@H]1C(=O)C(C(N)=O)=C(O)[C@@]2(O)C(=O)C3=C(O)c4c(O)cccc4[C@@](C)(O)C3[C@H](O)C12` (some centres not stated), the Potency was 5.01 µM (active). With `C=C1C(=O)O[C@@H]2C[C@@H](C)[C@@H]3C=CC(=O)[C@@]3(C)[C@@H](OC(=O)CC(=O)O[C@H]3[C@@H]4C(=C)C(=O)O[C@@H]4C[C@@H](C)[C@@H]4C=CC(=O)[C@]43C)[C@H]12` the Potency was 0.398 µM (active). With `C=C1C(=O)O[C@H]2C[C@@H](C)[C@@H]3C=CC(=O)[C@@]3(C)C[C@H]12` the Potency was 2 µM (active). With `O=C1/C(=C/c2ccccc2)C[C@@]2(O)[C@H]3Cc4ccc(O)c5c4[C@@]2(CCN3CC2CC2)C1O5` (some centres not stated) the Potency was 5.01 µM (active). In the case of `CCC(C(=O)N1CCC2(CC1)OCCO2)n1c2ccccc2c2nc(=O)cc(C)n21` (configuration not stated), the Potency is reported as 11.2 µM (active). With `C=CCn1c(O)c(N=Nc2c(C)n(C)n(-c3ccccc3)c2=O)c(=O)[nH]c1=S` the Potency was 11.2 µM (active). In the case of `COc1ccc(C(=O)N/N=C/C23CC[C@@H](O)CC2(O)CC[C@@H]2[C@@H]3CCC3(C)C(C4=CC(=O)OC4)CCC23O)cc1` (some centres not stated), the Potency is reported as “inactive”. For `C[C@@H]1CC[C@H]2[C@@H](C)C(=O)O[C@@H]3O[C@@]4(C)CC[C@@H]1[C@]32OO4`, the Potency was 0.0794 µM (active). In the case of `CCOP(=O)(OCC)C(O)c1ccc(OC)cc1OC` (configuration not stated), the Potency is reported as “inactive”. In the case of `C[C@@H]1C[C@@H]([C@H](O)CC2CC(=O)NC(=O)C2)C(=O)[C@@H](C)C1`, the Potency is reported as 0.891 µM (active). For `CC(C)CCOP(N)(=O)Oc1ccccc1` (configuration not stated), the Potency was 4.47 µM (active). For `Oc1ccc(-[n+]2c(-c3ccccc3)cc(-c3ccccc3)cc2-c2ccccc2)cc1`, the Potency was 0.708 µM (active). For `CC[C@H]1CN2CCc3cc(OC)c(OC)cc3C2C[C@@H]1C[C@H]1NCCc2cc(OC)c(OC)cc21` (some centres not stated), the Potency was 0.0501 µM (active). For `O=C(CCl)Nc1nccs1`, the Potency was 5.01 µM (active). For `C[C@@H]1CC[C@H]2[C@@H](C)C(=O)O[C@@H]3OC4(C)CC[C@@H]1C32OO4` (some centres not stated), the Potency was 0.0447 µM (active). With `CC[C@H]1CN2CCc3cc(OC)c(OC)cc3[C@H]2C[C@@H]1C[C@@H]1NCCc2cc(OC)c(OC)cc21` the Potency was 0.562 µM (active). For `O=[N+]([O-])c1cccc2c([As](=O)(O)O)cccc12`, the Potency was 3.55 µM (active). In the case of `CCCCN=C[C@]12CCC(O)CC1(O)CCC1[C@@H]2CC[C@]2(C)[C@H](C3C=CC(=O)O3)CCC12O` (some centres not stated), the Potency is reported as “inactive”. With `CCOC(=O)COc1ccc2c(c1)c(C(C)=O)c(C)n2Cc1ccccc1` the Potency was “inactive”. In the case of `CCn1c(=O)oc2cc(NC(=O)CCl)ccc21`, the Potency is reported as 2.24 µM (active). With `O=C(NC1CC2CCCC(C1)N2)c1ccccc1` (configuration not stated) the Potency was 10 µM (active). In the case of `C=C1C(O)[C@@H]2O[C@]3(CC[C@H](/C=C/C(C)[C@@H]4CC(C)=CC5(O[C@H](C[C@@](C)(O)C(=O)O)CCC5O)O4)O3)CC[C@H]2O[C@@H]1C(O)CC(C)[C@H]1OC2(CCCCO2)CCC1C` (some centres not stated), the Potency is reported as 0.0891 µM (active). With `Cc1ccc(C(C)C)c(OCC(=O)N2CCN(Cc3nc4cc([N+](=O)[O-])ccc4n3C)CC2)c1` the Potency was “inactive”. With `CN(C)c1ccc(C(=O)N/N=C/C23CC[C@@H](O)CC2(O)CC[C@@H]2[C@@H]3CCC3(C)C(C4=CC(=O)OC4)CCC23O)cc1` (some centres not stated) the Potency was 12.6 µM (active). For `CCCNS(=O)(=O)c1ccc(OCC(=O)N2CCN(Cc3ccc4c(c3)OCO4)CC2)c(C)c1`, the Potency was 12.6 µM (active). For `CC(C)c1ccc(N2C(=O)NC(=O)/C(=C\C=C\c3ccco3)C2=O)cc1`, the Potency was “inactive”. For `C[n+]1c2cc(N)ccc2cc2ccc(N)cc21`, the Potency was 1 µM (active). In the case of `C[C@H]1C[C@@H](C)C(=O)[C@@H]([C@H](O)CC2CC(=O)NC(=O)C2)C1`, the Potency is reported as 0.0794 µM (active). With `CC(=O)N1CC(=O)Nc2ccc(Cl)cc2C1c1ccccc1` (configuration not stated) the Potency was “inactive”. With `Cn1c(=O)oc2cc(NC(=O)CCl)ccc21` the Potency was 0.794 µM (active). For `Cn1cc([N+](=O)[O-])c(C(=O)Nc2ccc3c(C(F)(F)F)cc(=O)oc3c2)n1`, the Potency was “inactive”. With `Fc1ccc(C[n+]2c(-c3ccccc3)cc(-c3ccccc3)cc2-c2ccccc2)cc1` the Potency was 2.82 µM (active). For `Clc1ccccc1CN1CCNCC1`, the Potency was “inactive”. In the case of `CN1C2CCC1/C(=C/c1ccccn1)C(=O)/C2=C\c1ccccn1`, the Potency is reported as 0.251 µM (active). With `COC(=O)C1=C(c2ccc(F)cc2OCc2ccccc2)C[C@@H]2CC[C@H]1N2C(=O)NCc1ccccc1Br` the Potency was 1.78 µM (active). With `COc1ccc(-c2cc(-c3ccccc3)[n+](C)c(-c3ccccc3)c2)cc1` the Potency was 3.16 µM (active). For `CCN(CC)Cc1cc(Nc2ccnc3cc(Cl)ccc23)ccc1O`, the Potency was 79.4 nM (active) and 22.4 nM (active). For `C[C@@H]1C[C@@H]2O[C@H]2/C=C\C=C\C(=O)Cc2c(Cl)c(O)cc(O)c2C(=O)O1`, the Potency was 7.08 µM (active). With `CN1C[C@H](C(=O)N[C@]2(C)O[C@@]3(O)[C@@H]4CCCN4C(=O)[C@H](Cc4ccccc4)N3C2=O)C[C@@H]2c3cccc4[nH]cc(c34)C[C@H]21` the Potency was 2.82 µM (active). With `CC(C)c1oc(=O)cc2c1[C@@H](O)[C@H]1OC(=O)[C@@]3(C)CC[C@@H](O)[C@@]2(C)C13` (some centres not stated) the Potency was 8.91 µM (active). With `C[C@@H]1O[C@@H](O[C@H]2C[C@@H](O)[C@]3(CO)[C@@H]4C(CC[C@]3(O)C2)[C@@]2(O)CC[C@H](C3COC(=O)C3)[C@@]2(C)C[C@H]4O)[C@H](O)[C@H](O)[C@H]1O` (some centres not stated) the Potency was “inactive”. For `C[C@]12CCC3C(CCC4=CC(O)CC[C@@]43/C=N/O)C1(O)CCC2C1=CC(=O)OC1` (some centres not stated), the Potency was “inactive”. For `C[n+]1c(-c2ccccc2)cc(-c2ccc(Cl)cc2)cc1-c1ccccc1`, the Potency was 2 µM (active). In the case of `C=C[C@H]1CN2CC[C@H]1C[C@@H]2[C@@H](O)c1ccnc2ccccc12`, the Potency is reported as 0.251 µM (active). In the case of `C=C1C(=O)O[C@@H]2C[C@@H](C)[C@@H]3C=CC(=O)[C@@]3(C)[C@@H](O)[C@H]12`, the Potency is reported as 1.58 µM (active). For `CCCCCCn1c(=O)c(C(=O)Nc2ncccc2O)c(O)c2ccccc21`, the Potency was “inactive”. With `O=c1oc2ccccc2c(O)c1[C@H]1c2ccc(O)cc2Oc2c1c(=O)oc1ccccc21` the Potency was “inactive”. For `CCN1CCN(Cc2nc3ccc([N+](=O)[O-])cc3c(=O)n2-c2ccccc2F)CC1`, the Potency was “inactive”. In the case of `COC(=O)C1=C(c2ccccc2OCc2ccccc2)C[C@@H]2CC[C@H]1N2C(=O)NCCOc1ccc(OC)cc1`, the Potency is reported as 12.6 µM (active).
